The target of experiment [1] is Paired box protein Pax-6 (Homo sapiens) (UniProt P26367). Briefly: ATG_Pax6_CIS: Attagene CIS-FACTORIAL HepG2 Assay for human Paired Box 6 (PAX6) (AID 2282956). The settings on record: HepG2 CIS-FACTORIAL PAX6 reporter transcription, RNA readout; actives raise or lower the signal. In short, it runs like this: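 Fluorescent RT-PCR products separated by capillary electrophoresis report PAX6-linked promoter mRNA in HepG2 cells 24 h post-dose. Curves fitted bidirectionally, DMSO as negative control.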

The nature of experiment [2]: ATG_PXRE_CIS: Attagene CIS-FACTORIAL HepG2 Assay for human Pregnane X Receptor Element (PXRE) (AID 2282957). The settings on record: HepG2 Attagene CIS-FACTORIAL PXRE reporter, mRNA; actives raise or lower the signal. Summed up:
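Reporter transcripts under endogenous PXR-responsive cis-regulation quantified from total RNA of transfected HepG2 cells 24 h post-dosing, via RT-PCR with fluorescent primer extension and capillary electrophoresis. Gain or loss of signal fitted against DMSO baseline.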

The nature of experiment [3]: ATG_PPRE_CIS: Attagene CIS-FACTORIAL HepG2 Assay for human Peroxisome Proliferator-activated Response Element (PPRE) (AID 2282958). The settings on record: HepG2 PPRE cis-element reporter, Attagene transcription factor profiling; actives raise or lower the signal. In short, it runs like this:
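PPRE activity in HepG2: transient cis-reporter transfection, 24 h compound incubation, reporter mRNA by RT-PCR and CE fluorescence; gain/loss fitted against DMSO.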

Experiment [4] is described as follows: ATG_RORE_CIS: Attagene CIS-FACTORIAL HepG2 Assay for human RAR-related Orphan Receptor Element (RORE) (AID 2282959). To be noted: HepG2 Attagene cis-factorial RORE reporter, mRNA; actives raise or lower the signal. Summed up:
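A 24-hour exposure of transfected HepG2 hepatoma cells precedes RNA isolation and reporter RT-PCR. Labeled products are digested with HpaI and resolved by capillary electrophoresis, with gain or loss of signal scored relative to DMSO.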

Experiment [5] can be described thus: ATG_Sox_CIS: Attagene CIS-FACTORIAL HepG2 Assay for human SRY-box transcription factor (SOX) (AID 2282960). To be noted: HepG2 Attagene cis-factorial SOX reporter, mRNA; actives raise or lower the signal. Summed up:
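HepG2, cis reporter units, 24 h exposure. Reporter mRNA: RT-PCR → FAM labelling → HpaI → CE fluorescence. Bidirectional fit vs DMSO.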

Experiment [6] concerns the target Transcription factor Sp1 (Homo sapiens) (UniProt P08047). Briefly: ATG_Sp1_CIS: Attagene CIS-FACTORIAL HepG2 Assay for human Specificity Protein 1 (Sp1) (AID 2282961). To be noted: HepG2 Sp1 cis-reporter transcription, actives raise or lower the signal. In short, it runs like this:
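Liver-derived HepG2 cells, cis-element reporter library, 24 h treatment; RNA isolated, cDNA amplified with reporter-specific primers, FAM-labeled fragments sized on capillary analyzer. DMSO baseline, bidirectional curve fit.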

Experiment [7] is described as follows: ATG_SREBP_CIS: Attagene CIS-FACTORIAL HepG2 Assay for human Sterol Regulatory Element Binding (SREBP) (AID 2282962). To be noted: HepG2 Attagene cis-factorial SREBP reporter, mRNA; actives raise or lower the signal. In short, it runs like this:
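Endogenous factor activity is measured in HepG2 through multiplexed reporter units under cis-element control. Following a 24 h incubation, reporter transcripts are reverse-transcribed, PCR-amplified and sized by capillary electrophoresis; activity is fitted in both directions relative to DMSO.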

The target in experiment [8] is Signal transducer and activator of transcription 3 (Homo sapiens) (UniProt P40763). Briefly: ATG_STAT3_CIS: Attagene CIS-FACTORIAL HepG2 Assay for human Signal Transducer and Activator of Transcription 3 (STAT3) (AID 2282963). To be noted: HepG2, Attagene cis-factorial STAT3 reporter transcription; actives raise or lower the signal. Summed up:
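Fluorescence intensity of 6-FAM-labelled reporter fragments, separated by capillary electrophoresis after RT-PCR, gave the signal. Cells were HepG2 transfected with cis-element reporter units and treated 24 h; fitting was bidirectional relative to DMSO.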

Experiment [9] in a line: ATG_TA_CIS: Attagene CIS-FACTORIAL HepG2 Assay for human TA Basal Promoter (AID 2282964). To be noted: HepG2 Attagene CIS-factorial TA basal promoter reporter; actives raise or lower the signal. In short, it runs like this:
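Background internal-marker endpoint from a 52-component HepG2 cis-reporter panel. Cells treated 24 h; reporter transcripts quantified via RT-PCR and CE fluorescence against DMSO baseline.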

Experiment [10] can be described thus: ATG_TCF_b_cat_CIS: Attagene CIS-FACTORIAL HepG2 Assay for human T-Cell-Factor with beta-catenin (TCF/b-cat) (AID 2282965). The settings on record: HepG2 TCF/beta-catenin cis-reporter transcription, actives raise or lower the signal. Summed up: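 Cells of the HepG2 line carry transiently transfected reporter units whose promoters respond to endogenous factors. Twenty-four hours post-dosing, reporter mRNA induction is measured by fluorescent RT-PCR and capillary electrophoresis, with DMSO as baseline.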

A short description of experiment [11]: ATG_TAL_CIS: Attagene CIS-FACTORIAL HepG2 Assay for human TAL Basal Promoter (AID 2282966).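 Further: background control endpoint measuring basal TAL promoter reporter mRNA not a specific factor.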 To be noted: HepG2 Attagene cis-factorial TAL promoter reporter; actives raise or lower the signal. Summed up: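 Background-control endpoint: basal TAL promoter reporter transcripts in transiently transfected HepG2, measured 24 h after dosing. Read-out by RT-PCR with fluorescent primer extension and capillary electrophoresis; gain or loss of signal fitted relative to DMSO.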

A short description of experiment [12]: ATG_TGFb_CIS: Attagene CIS-FACTORIAL HepG2 Assay for human Transforming Growth Factor (TGF) (AID 2282967). To be noted: HepG2 Attagene CIS TGFb reporter, mRNA transcription; actives raise or lower the signal. In short, it runs like this: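 Liver HepG2 line, cis-factorial reporter panel, 24 h dosing. Quantitation: RT-PCR products labeled with 6-FAM, cut with HpaI, resolved by capillary electrophoresis; DMSO-referenced bidirectional analysis.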

Experiment [13] concerns the target X-box-binding protein 1 (Homo sapiens) (UniProt P17861). The experiment in a line: ATG_Xbp1_CIS: Attagene CIS-FACTORIAL HepG2 Assay for human X-box Binding Protein 1 (XBP1) (AID 2282972). To be noted: HepG2 XBP1 cis-element reporter, Attagene multiplex; actives raise or lower the signal. In short, it runs like this:
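Multiplexed cis-reporter readout in transfected HepG2 liver cells. Exposure lasted 24 hours. Activity in either direction was fitted against DMSO as negative control and baseline.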

Experiment [14] is described as follows: ATG_M_19_TRANS: Attagene TRANS-FACTORIAL HepG2 Assay for M19 Transcription Factor (Internal Marker) (AID 2282974; active means hit-call score of the fitted dose curve at least 0.9, where 1 is the maximum). The settings on record: HepG2 Attagene TRANS-FACTORIAL M19 internal marker reporter. Summed up: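 Transfected HepG2 (GAL4-UAS MRTUs), 24 h compound, TriZol RNA, DNase-treated RT, reporter PCR, FAM label, HpaI digest, CE fluorescence; gain vs DMSO.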

Experiment [15] is described as follows: ATG_VDRE_CIS: Attagene CIS-FACTORIAL HepG2 Assay for human Vitamin D Receptor Element (VDRE) (AID 2282968). To be noted: HepG2 VDRE cis-reporter transcription, actives raise or lower the signal. In short, it runs like this: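 Compounds were applied for 24 h to HepG2 cells transfected with promoter-regulated reporter units. Total RNA was reverse-transcribed, and reporter amplicons were fluorescently labelled and sized by capillary electrophoresis.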

Experiment [16] addresses Nuclear receptor subfamily 1 group I member 3 (Homo sapiens) (UniProt Q14994). Briefly: ATG_CAR_TRANS: Attagene TRANS-FACTORIAL HepG2 Assay for human Constitutive Androstane Receptor (CAR) (AID 2282969; active means hit-call score of the fitted dose curve at least 0.9, where 1 is the maximum;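 further: activators raise reporter mRNA above DMSO so AC50 marks induction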). To be noted: HepG2 Attagene TRANS-FACTORIAL CAR reporter. In short, it runs like this:
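Transiently transfected HepG2, multiplex TRANS reporters (CAR-Gal4 chimera driving GAL4-UAS reporter). 24 h dosing. Readout: reporter transcript by RT-PCR + capillary electrophoresis, fluorescence intensity; positive direction vs DMSO.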

Experiment [17] in a line: ATG_GAL4_TRANS: Attagene TRANS-FACTORIAL HepG2 Assay for GAL4 (Internal Marker) (AID 2282976; active means hit-call score of the fitted dose curve at least 0.9, where 1 is the maximum). To be noted: HepG2 Attagene TRANS GAL4 internal marker reporter. Summed up:
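In transfected human HepG2 liver cells dosed 24 h, GAL4 reporter mRNA serves as a baseline marker. Detection by RT-PCR with fluorescent capillary electrophoresis, activity fitted upward relative to DMSO.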

“And” between values parts separate entries of the source, which are not always exact repeats. Identical values can stand only once. Inconclusive results are not listed. A structure can be active in one record and inactive in another. The source made the active and inactive calls. How the source made its calls, unless noted: active means hit-call score of the fitted dose curve at least 0.9, where 1 is the maximum; inactive means score below 0.9.

Experimental findings from PubChem BioAssay (EPA / NIEHS) are described below.

Sequence of X-box-binding protein 1 (Homo sapiens) (P17861 whole entry, looked up): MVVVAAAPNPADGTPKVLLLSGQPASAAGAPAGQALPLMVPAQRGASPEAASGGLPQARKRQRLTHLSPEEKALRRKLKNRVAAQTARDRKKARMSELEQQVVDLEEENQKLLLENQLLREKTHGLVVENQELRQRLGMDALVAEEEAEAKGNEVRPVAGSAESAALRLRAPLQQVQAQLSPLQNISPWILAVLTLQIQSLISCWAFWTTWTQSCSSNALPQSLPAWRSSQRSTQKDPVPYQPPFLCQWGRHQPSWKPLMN
Sequence of Signal transducer and activator of transcription 3 (Homo sapiens) (P40763 whole entry, looked up, the tested form may be a part): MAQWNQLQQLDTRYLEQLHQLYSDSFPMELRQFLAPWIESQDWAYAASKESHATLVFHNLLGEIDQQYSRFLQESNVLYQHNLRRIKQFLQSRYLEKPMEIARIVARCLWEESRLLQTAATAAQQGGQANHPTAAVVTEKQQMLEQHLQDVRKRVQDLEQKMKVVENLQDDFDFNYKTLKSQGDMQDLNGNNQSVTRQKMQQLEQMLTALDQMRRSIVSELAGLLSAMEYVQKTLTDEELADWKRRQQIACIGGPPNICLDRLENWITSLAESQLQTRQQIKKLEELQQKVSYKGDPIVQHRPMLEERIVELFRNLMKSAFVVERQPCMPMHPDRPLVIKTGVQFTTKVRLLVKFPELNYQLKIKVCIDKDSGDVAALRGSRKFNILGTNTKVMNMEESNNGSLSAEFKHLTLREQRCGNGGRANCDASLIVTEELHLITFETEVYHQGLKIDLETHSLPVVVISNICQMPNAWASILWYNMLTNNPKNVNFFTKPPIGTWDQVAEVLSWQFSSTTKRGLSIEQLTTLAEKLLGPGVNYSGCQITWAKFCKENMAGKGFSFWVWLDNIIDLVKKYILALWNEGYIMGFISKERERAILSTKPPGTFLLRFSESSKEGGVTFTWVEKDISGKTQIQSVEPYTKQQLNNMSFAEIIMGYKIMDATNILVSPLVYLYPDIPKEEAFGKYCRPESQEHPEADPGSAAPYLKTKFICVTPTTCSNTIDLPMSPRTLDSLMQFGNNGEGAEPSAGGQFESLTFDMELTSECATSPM
Sequence of Transcription factor Sp1 (Homo sapiens) (P08047 whole entry, looked up, the tested form may be a part): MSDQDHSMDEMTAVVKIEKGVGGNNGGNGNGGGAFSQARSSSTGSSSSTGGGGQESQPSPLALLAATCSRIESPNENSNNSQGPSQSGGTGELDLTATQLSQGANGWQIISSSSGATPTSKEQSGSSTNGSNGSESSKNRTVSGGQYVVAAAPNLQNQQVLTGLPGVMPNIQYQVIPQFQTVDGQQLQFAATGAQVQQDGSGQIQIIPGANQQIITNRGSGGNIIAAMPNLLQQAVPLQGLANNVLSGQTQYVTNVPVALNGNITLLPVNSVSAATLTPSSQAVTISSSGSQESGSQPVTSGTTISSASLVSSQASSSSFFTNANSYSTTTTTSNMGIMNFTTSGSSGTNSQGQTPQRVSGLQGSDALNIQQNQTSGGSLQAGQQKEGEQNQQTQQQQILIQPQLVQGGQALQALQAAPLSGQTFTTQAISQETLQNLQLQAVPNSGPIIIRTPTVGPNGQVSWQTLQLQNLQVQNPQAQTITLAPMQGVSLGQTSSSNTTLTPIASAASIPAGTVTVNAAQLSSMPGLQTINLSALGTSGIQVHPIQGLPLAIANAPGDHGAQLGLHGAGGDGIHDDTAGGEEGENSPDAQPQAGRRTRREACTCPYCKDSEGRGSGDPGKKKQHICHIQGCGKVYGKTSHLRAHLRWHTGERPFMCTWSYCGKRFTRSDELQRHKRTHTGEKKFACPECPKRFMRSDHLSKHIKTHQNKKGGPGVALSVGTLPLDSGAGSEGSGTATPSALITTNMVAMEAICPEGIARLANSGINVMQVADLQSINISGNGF
Sequence of Paired box protein Pax-6 (Homo sapiens) (P26367 whole entry, looked up): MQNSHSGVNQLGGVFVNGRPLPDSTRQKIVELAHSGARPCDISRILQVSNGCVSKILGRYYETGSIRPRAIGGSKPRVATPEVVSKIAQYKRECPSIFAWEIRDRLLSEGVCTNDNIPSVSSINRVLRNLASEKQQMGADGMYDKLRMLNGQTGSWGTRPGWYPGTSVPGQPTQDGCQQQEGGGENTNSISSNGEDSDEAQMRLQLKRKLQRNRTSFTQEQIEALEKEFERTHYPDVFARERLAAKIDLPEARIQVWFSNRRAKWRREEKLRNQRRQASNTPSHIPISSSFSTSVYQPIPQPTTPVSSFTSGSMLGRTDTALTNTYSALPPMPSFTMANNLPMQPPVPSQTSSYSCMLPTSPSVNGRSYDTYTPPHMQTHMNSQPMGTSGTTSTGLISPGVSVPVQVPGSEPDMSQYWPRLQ
Sequence of Nuclear receptor subfamily 1 group I member 3 (Homo sapiens) (Q14994 whole entry, looked up, the tested form may be a part): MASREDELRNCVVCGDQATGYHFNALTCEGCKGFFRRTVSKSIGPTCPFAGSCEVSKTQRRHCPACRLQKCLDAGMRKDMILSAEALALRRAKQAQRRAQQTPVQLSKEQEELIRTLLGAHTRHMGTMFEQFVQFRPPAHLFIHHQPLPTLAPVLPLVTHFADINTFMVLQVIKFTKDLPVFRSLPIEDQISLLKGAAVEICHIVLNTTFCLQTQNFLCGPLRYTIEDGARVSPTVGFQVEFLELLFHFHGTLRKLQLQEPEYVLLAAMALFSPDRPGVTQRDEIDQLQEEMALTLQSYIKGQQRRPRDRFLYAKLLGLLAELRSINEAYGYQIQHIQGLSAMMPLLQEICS

For orientation: AC50 means the midpoint of the concentration-response curve, whichever way the signal moves. Consider `C[C@]12C=CC3=C4CCC(=O)C=C4CC[C@H]3[C@@H]1CC[C@@H]2O`, for which the half-maximal activity concentration (AC50) was 34.2 µM (active) in [1]; 40.2 µM (active) and 57.3 µM (active) in experiment [2]; 26.8 µM (active) in experiment [3]; 20.1 µM (active) in experiment [4]; 8.08 µM (active) in [6]; 4.15 µM (active) in experiment [7]. In addition, the AC50 was 47.7 µM (active) and 33.4 µM (active) and 19.4 µM (active) in experiment [10]; 134 µM (active) and 10.7 µM (active) in [13]. Besides, the call in [1], in [2], in [3], in experiment [4], in experiment [5] and in experiment [6] was inactive. The result in experiment [7], in experiment [8], in experiment [9], in experiment [10], in experiment [11] and in experiment [12] was inactive. Also, the call in experiment [13] and in [14] was inactive.

For `CC(C)N(Cc1ccccc1)C(=O)C(C)(C)C`, the outcome in [1], in experiment [3], in [4], in [5], in experiment [6] and in experiment [7] was inactive. Besides, the compound was called inactive in [8], in [9], in experiment [10], in experiment [11], in experiment [12] and in experiment [15]. For the same compound, the result in experiment [16], in experiment [13], in experiment [14] and in experiment [17] was inactive. The AC50 in experiment [2] is 1.24 µM (active).

Take `C1=Cc2cccc3cccc1c23`: the outcome in [1], in [3], in [4], in [5], in experiment [6] and in experiment [7] was inactive. The compound was called inactive in [8], in experiment [9], in experiment [10], in [11], in experiment [12] and in [15]. Besides, the outcome in experiment [16] and in experiment [13] was inactive. The half-maximal activity concentration (AC50) in [2] is 16.2 µM (active).
